# According to article PMC7862700, “An all-to-all approach to the identification of sequence-specific readers for epigenetic DNA modifications on cytosine”:
# Columns and labels:
# Test in all cases: DAPPL (digital affinity profiling via proximity ligation, sequencing); 10 mM Tris-HCl pH 7.5, 50 mM NaCl, 1 mM DTT, 4% glycerol, room temperature, 30 min; GST-TFs on glutathione beads, 16-mer random dsDNA library, 0.1% formaldehyde crosslink after washing; high values mean tight binding
# [1] = target: T1, FEV (Homo sapiens, UniProt Q99581 1-238); settings: protein: recombinant; tags: N-terminal GST; dsDNA, one strand shown
# T1 sequence: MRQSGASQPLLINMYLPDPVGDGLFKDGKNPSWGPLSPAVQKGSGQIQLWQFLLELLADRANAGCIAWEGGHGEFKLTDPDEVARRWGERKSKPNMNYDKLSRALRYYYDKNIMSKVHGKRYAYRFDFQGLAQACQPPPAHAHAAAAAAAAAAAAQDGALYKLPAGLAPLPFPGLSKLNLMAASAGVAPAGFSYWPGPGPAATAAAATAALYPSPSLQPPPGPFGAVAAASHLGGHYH
# Method in brief: (§1)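 Binding signal is defined as a hexamer's read frequency for one factor over its frequency for the tag-only sample. To obtain reads, GST-fused human transcription factors were expressed in yeast, captured on glutathione beads, barcoded with DNA and pooled with that sample. Pools met 200 nmole of a 16-mer random double-stranded DNA library in Tris/NaCl/DTT/glycerol buffer for 30 min at room temperature before washing, 0.1% formaldehyde crosslinking, proximity ligation (BsaI/T4 ligase, 1 h, 37 °C), PCR and Illumina NextSeq500 sequencing.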
# [2] = target: ETV5 (Homo sapiens, UniProt P41161 1-510); settings: protein: recombinant; tags: N-terminal GST; dsDNA, one strand shown
# Chain of ETV5 (P41161 whole entry): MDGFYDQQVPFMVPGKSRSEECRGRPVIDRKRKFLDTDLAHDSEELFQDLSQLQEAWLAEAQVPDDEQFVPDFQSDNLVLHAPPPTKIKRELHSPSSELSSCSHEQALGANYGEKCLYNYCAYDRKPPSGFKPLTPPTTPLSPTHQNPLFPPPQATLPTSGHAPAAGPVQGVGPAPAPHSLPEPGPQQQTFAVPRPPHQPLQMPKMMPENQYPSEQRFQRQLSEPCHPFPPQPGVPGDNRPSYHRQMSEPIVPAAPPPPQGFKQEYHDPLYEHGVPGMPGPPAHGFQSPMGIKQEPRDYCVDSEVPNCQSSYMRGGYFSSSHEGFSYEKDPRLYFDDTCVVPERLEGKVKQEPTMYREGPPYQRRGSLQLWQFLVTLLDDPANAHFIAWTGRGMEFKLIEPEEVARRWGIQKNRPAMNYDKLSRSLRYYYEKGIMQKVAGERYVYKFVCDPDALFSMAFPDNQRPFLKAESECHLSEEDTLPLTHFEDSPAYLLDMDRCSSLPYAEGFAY
# Method in brief: as §1
# [3] = target: T2, SPDEF (Homo sapiens, UniProt O95238 1-335); settings: protein: recombinant; tags: N-terminal GST; dsDNA, one strand shown
# T2 sequence: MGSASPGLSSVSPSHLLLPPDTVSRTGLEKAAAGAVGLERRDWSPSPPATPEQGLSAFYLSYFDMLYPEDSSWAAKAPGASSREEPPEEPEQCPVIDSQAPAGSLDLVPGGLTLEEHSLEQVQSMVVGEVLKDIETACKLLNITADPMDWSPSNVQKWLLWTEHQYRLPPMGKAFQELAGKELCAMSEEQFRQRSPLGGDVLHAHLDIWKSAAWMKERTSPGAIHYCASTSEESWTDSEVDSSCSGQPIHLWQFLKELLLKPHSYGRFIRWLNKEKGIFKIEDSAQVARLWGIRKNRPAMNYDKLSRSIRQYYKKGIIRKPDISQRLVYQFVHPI
# Method in brief: as §1
# [4] = target: T3, ELF5 (Homo sapiens, UniProt Q9UKW6-2 1-255); settings: protein: recombinant; tags: N-terminal GST; dsDNA, one strand shown
# T3 sequence: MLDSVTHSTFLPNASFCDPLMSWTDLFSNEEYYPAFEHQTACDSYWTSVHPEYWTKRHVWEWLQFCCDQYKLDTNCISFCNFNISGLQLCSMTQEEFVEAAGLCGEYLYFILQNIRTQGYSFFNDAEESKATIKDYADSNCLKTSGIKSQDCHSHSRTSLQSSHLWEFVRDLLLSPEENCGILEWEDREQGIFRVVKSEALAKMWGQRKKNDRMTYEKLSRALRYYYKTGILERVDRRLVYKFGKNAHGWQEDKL
# Method in brief: as §1
# [5] = target: HSF1 (Homo sapiens, UniProt Q00613 1-529); settings: protein: recombinant; tags: N-terminal GST; chain copies: 3; dsDNA, one strand shown
# Chain of HSF1 (Q00613 whole entry): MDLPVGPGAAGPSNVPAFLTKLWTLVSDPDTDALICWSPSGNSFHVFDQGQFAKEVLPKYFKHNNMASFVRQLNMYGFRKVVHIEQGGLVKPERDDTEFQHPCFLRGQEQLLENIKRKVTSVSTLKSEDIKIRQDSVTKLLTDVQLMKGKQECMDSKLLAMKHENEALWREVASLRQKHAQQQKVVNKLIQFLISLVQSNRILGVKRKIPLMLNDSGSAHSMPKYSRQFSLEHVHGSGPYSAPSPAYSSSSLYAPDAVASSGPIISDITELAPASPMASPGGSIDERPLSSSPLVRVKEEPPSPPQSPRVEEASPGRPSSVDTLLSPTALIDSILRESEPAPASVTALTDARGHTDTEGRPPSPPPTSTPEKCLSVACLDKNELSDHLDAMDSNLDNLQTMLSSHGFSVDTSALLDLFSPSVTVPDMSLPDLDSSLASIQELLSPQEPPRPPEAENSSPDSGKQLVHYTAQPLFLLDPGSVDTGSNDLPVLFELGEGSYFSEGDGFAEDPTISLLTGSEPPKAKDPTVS
# Method in brief: as §1
# [6] = target: CRX (Homo sapiens, UniProt O43186 1-299); settings: protein: recombinant; tags: N-terminal GST; dsDNA, one strand shown
# Chain of CRX (O43186 whole entry): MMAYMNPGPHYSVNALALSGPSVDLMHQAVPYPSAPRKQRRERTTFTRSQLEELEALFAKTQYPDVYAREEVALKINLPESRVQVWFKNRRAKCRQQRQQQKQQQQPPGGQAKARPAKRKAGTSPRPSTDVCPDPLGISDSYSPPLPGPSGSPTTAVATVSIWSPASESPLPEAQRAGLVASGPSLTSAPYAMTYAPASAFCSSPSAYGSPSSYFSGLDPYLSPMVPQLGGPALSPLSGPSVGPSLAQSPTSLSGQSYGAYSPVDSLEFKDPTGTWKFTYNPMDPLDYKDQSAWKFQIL
# Method in brief: as §1
# [7] = target: SPI1 (Homo sapiens, UniProt P17947 1-270); settings: protein: recombinant; tags: N-terminal GST; dsDNA, one strand shown
# Method in brief: as §1
sequence,measurement,setting,value
GCCGGA,binding signal,[1],"1.59 fold enrichment (6-mer frequency, TF over GST control)"
same,binding signal,[2],"1.16 fold enrichment (6-mer frequency, TF over GST control)"
same,binding signal,[3],"1.37 fold enrichment (6-mer frequency, TF over GST control)"
same,binding signal,[4],"1.05 fold enrichment (6-mer frequency, TF over GST control)"
TAGATA,binding signal,[5],"1.46 fold enrichment (6-mer frequency, TF over GST control)"
same,binding signal,[6],"1.48 fold enrichment (6-mer frequency, TF over GST control)"
same,binding signal,[3],"1.06 fold enrichment (6-mer frequency, TF over GST control)"
ATAAGT,binding signal,[7],"1 fold enrichment (6-mer frequency, TF over GST control)"
same,binding signal,[5],"1.28 fold enrichment (6-mer frequency, TF over GST control)"
same,binding signal,[6],"1.79 fold enrichment (6-mer frequency, TF over GST control)"
same,binding signal,[3],"1.05 fold enrichment (6-mer frequency, TF over GST control)"
CTAGAA,binding signal,[5],"6.29 fold enrichment (6-mer frequency, TF over GST control)"
same,binding signal,[6],"2.13 fold enrichment (6-mer frequency, TF over GST control)"
same,binding signal,[3],"1.01 fold enrichment (6-mer frequency, TF over GST control)"
AGTCTC,binding signal,[7],"1.07 fold enrichment (6-mer frequency, TF over GST control)"
same,binding signal,[5],"1 fold enrichment (6-mer frequency, TF over GST control)"
TAGACT,binding signal,[7],"1 fold enrichment (6-mer frequency, TF over GST control)"
same,binding signal,[5],"1.32 fold enrichment (6-mer frequency, TF over GST control)"
same,binding signal,[6],"1.27 fold enrichment (6-mer frequency, TF over GST control)"
CATGCG,binding signal,[5],"1.07 fold enrichment (6-mer frequency, TF over GST control)"
same,binding signal,[3],"1.01 fold enrichment (6-mer frequency, TF over GST control)"
GTAAGC,binding signal,[5],"1.04 fold enrichment (6-mer frequency, TF over GST control)"
same,binding signal,[6],"1.51 fold enrichment (6-mer frequency, TF over GST control)"
TAAAGG,binding signal,[7],"1.03 fold enrichment (6-mer frequency, TF over GST control)"
same,binding signal,[1],"1.02 fold enrichment (6-mer frequency, TF over GST control)"
same,binding signal,[5],"1.15 fold enrichment (6-mer frequency, TF over GST control)"
same,binding signal,[6],"1.56 fold enrichment (6-mer frequency, TF over GST control)"
same,binding signal,[4],"1.1 fold enrichment (6-mer frequency, TF over GST control)"
GATTTA,binding signal,[5],"1.54 fold enrichment (6-mer frequency, TF over GST control)"
same,binding signal,[6],"2.33 fold enrichment (6-mer frequency, TF over GST control)"
same,binding signal,[3],"1.08 fold enrichment (6-mer frequency, TF over GST control)"
GCTAAG,binding signal,[5],"1.13 fold enrichment (6-mer frequency, TF over GST control)"
same,binding signal,[6],"1.75 fold enrichment (6-mer frequency, TF over GST control)"
same,binding signal,[3],"1.11 fold enrichment (6-mer frequency, TF over GST control)"
same,binding signal,[4],"1.01 fold enrichment (6-mer frequency, TF over GST control)"
TGAATC,binding signal,[7],"1.11 fold enrichment (6-mer frequency, TF over GST control)"
same,binding signal,[5],"1.03 fold enrichment (6-mer frequency, TF over GST control)"
same,binding signal,[6],"1.08 fold enrichment (6-mer frequency, TF over GST control)"
same,binding signal,[3],"1.11 fold enrichment (6-mer frequency, TF over GST control)"
ACCTAG,binding signal,[7],"1.02 fold enrichment (6-mer frequency, TF over GST control)"
same,binding signal,[1],"1.03 fold enrichment (6-mer frequency, TF over GST control)"
same,binding signal,[5],"1.21 fold enrichment (6-mer frequency, TF over GST control)"
TTGCCA,binding signal,[7],"1.07 fold enrichment (6-mer frequency, TF over GST control)"
same,binding signal,[1],"1.11 fold enrichment (6-mer frequency, TF over GST control)"
same,binding signal,[5],"1.01 fold enrichment (6-mer frequency, TF over GST control)"
same,binding signal,[6],"1.06 fold enrichment (6-mer frequency, TF over GST control)"
same,binding signal,[3],"1.14 fold enrichment (6-mer frequency, TF over GST control)"
same,binding signal,[4],"1.04 fold enrichment (6-mer frequency, TF over GST control)"
TTAGAT,binding signal,[1],"1.01 fold enrichment (6-mer frequency, TF over GST control)"
same,binding signal,[5],"1.49 fold enrichment (6-mer frequency, TF over GST control)"
same,binding signal,[6],"2.04 fold enrichment (6-mer frequency, TF over GST control)"
same,binding signal,[3],"1.08 fold enrichment (6-mer frequency, TF over GST control)"
CCCCAG,binding signal,[7],"1.04 fold enrichment (6-mer frequency, TF over GST control)"
same,binding signal,[5],"1.03 fold enrichment (6-mer frequency, TF over GST control)"
GATCAA,binding signal,[5],"1.25 fold enrichment (6-mer frequency, TF over GST control)"
same,binding signal,[6],"1.52 fold enrichment (6-mer frequency, TF over GST control)"
same,binding signal,[3],"1.05 fold enrichment (6-mer frequency, TF over GST control)"
TCTAGA,binding signal,[5],"6.17 fold enrichment (6-mer frequency, TF over GST control)"
same,binding signal,[6],"2.19 fold enrichment (6-mer frequency, TF over GST control)"
GATCTA,binding signal,[7],"1 fold enrichment (6-mer frequency, TF over GST control)"
same,binding signal,[5],"1.41 fold enrichment (6-mer frequency, TF over GST control)"
same,binding signal,[6],"1.41 fold enrichment (6-mer frequency, TF over GST control)"
same,binding signal,[3],"1.1 fold enrichment (6-mer frequency, TF over GST control)"
same,binding signal,[4],"1.05 fold enrichment (6-mer frequency, TF over GST control)"
TCAATC,binding signal,[7],"1.06 fold enrichment (6-mer frequency, TF over GST control)"
same,binding signal,[5],"1.13 fold enrichment (6-mer frequency, TF over GST control)"
same,binding signal,[6],"1.33 fold enrichment (6-mer frequency, TF over GST control)"
CTTAAG,binding signal,[7],"1 fold enrichment (6-mer frequency, TF over GST control)"
same,binding signal,[1],"1.05 fold enrichment (6-mer frequency, TF over GST control)"
same,binding signal,[5],"1.7 fold enrichment (6-mer frequency, TF over GST control)"
same,binding signal,[6],"2.69 fold enrichment (6-mer frequency, TF over GST control)"
same,binding signal,[3],"1.04 fold enrichment (6-mer frequency, TF over GST control)"
same,binding signal,[4],"1.09 fold enrichment (6-mer frequency, TF over GST control)"
ATAAGA,binding signal,[7],"1.13 fold enrichment (6-mer frequency, TF over GST control)"
same,binding signal,[1],"1.01 fold enrichment (6-mer frequency, TF over GST control)"
same,binding signal,[5],"1.54 fold enrichment (6-mer frequency, TF over GST control)"
same,binding signal,[6],"1.97 fold enrichment (6-mer frequency, TF over GST control)"
same,binding signal,[3],"1.15 fold enrichment (6-mer frequency, TF over GST control)"
same,binding signal,[4],"1.02 fold enrichment (6-mer frequency, TF over GST control)"
GTTCGC,binding signal,[7],"1.04 fold enrichment (6-mer frequency, TF over GST control)"
same,binding signal,[1],"1.06 fold enrichment (6-mer frequency, TF over GST control)"
same,binding signal,[5],"1.12 fold enrichment (6-mer frequency, TF over GST control)"
same,binding signal,[4],"1.01 fold enrichment (6-mer frequency, TF over GST control)"
TGGATA,binding signal,[1],"1.03 fold enrichment (6-mer frequency, TF over GST control)"
same,binding signal,[5],"1.2 fold enrichment (6-mer frequency, TF over GST control)"
same,binding signal,[6],"1.34 fold enrichment (6-mer frequency, TF over GST control)"
same,binding signal,[3],"1.06 fold enrichment (6-mer frequency, TF over GST control)"
same,binding signal,[4],"1.04 fold enrichment (6-mer frequency, TF over GST control)"
